# Laboratory results from the supplement of paper PMC6555819.
# System: PPARg:RXRa 30nM:10nM, anti-RXR (NR concentration 30 nM, RXRa partner concentration 10 nM)
# Assay: PBM binding z-score (relative to random genomic background probes); higher = stronger binding; sequences stand for … in GC…GCGATTGACAGCGTAGAATGAAGG
# Summary of the method: (§1)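 Binding z-scores take random background probes as their reference. They come from custom Agilent 4×180K protein-binding microarrays incubated 1 h with ligand-free nuclear receptor dimers, with antibodies against each partner (one per run) detecting binding. Scanned fluorescence was regression-normalized.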
row,Sequence,PBM binding z-score
1,TCGAGTAGGTTAGGGGCATGCAGAATGGCGTCGA,0.979
2,TCATATAGGTGAAGGTGAAAGTCGAACGATATGA,4.73
3,GCGACCGGGGCAAAGCAGGTTACCATAAGGTTGG,-0.666
4,CAGACTGGGGCAAGGTTACCATAACGCACAGCCA,1.96
5,CCTAGTTGGTCTAGGTCACACACGCTATAGGTAC,0.318
6,ATATGTAGGTTATCGGGTCATTCCGTTTGCGCAT,3.37
7,CCTAACAGGCCAATCTGGGTCACTCAAGGCTTGA,0.094
8,CCTAGCAGGCCAGGGTCACTCGAGCATTTCGCTT,-0.327
9,CAAACTAGGTCGCGAAAGGTCAAAGTCGAATGAC,4.55
10,ACTAGTTGGTCAGCCGAGGTCACACACAATTCGG,0.926
11,TCTTGTAGATCAATAGAGATTAAGAAAGTGCGCT,2.5
12,ACTAGTTGGTCAGCTGAGGTCAGACACAATTCGG,0.223
13,AGAACGAGGGCACGCTGAGTTGATAGAAGAGTAG,0.398
14,ACTCGGAGGCCAAAGGTCAGAGCTACGCCAGTGA,6.53
15,TATACAGCGTCAAAGGCCAGAGTACGAATGTCGA,0.56
16,AGAACGAGGGCACGCTTAGTTGATAGCAGAGTAG,0.46
17,GCTTACGGGTCAAAGCTTATAGCATGAATAGAAT,2.66
18,TGTCAAAGTTCAAAGGTAACATAAGTATCCACAC,5.46
19,AGTCAAAGTTCATCTAGGTACCGTAAGATATGCT,3.36
20,CCTAGTTGGTCAAGGTCACACAAGCTATAGGTAC,1.36

row,Sequence,PBM binding z-score
1,ATATGTAGGTTATCGGGACATTCAGTTTGCGCAT,2.25
2,CCTCACGGGTCAAGGTTATAGCACGGGTGGTACG,0.731
3,TCATATTGGTAAACAGGTGAAAGTCCGTAAGTTA,4.04
4,CTCGAAAGGTCGGTCGAGGTGAGTATACGGATAA,0.401
5,CGTCCAAGGTCATAGGAGGTCAGTTAAGACAGAT,2.29
6,GATACAGGGTCAGCTAGAGGCCAGAGTTTGGAAA,0.716
7,GCTAGTTGGTCAGTAAAAGGTCACACATCGGTCG,2.08
8,TCATATAGGTAAAAGGTGGAAGTCGGTGTGGTAA,6.28
9,GCAGACAGGTGAAACGCAGGAAACTCAGGGTGGC,-0.59
10,CCTGCTAGATCAATGGTCAGCTAAAGCAGCTCGC,-0.8
11,GTACCAGGGTGAATAGGTCGTTGATGAGTAGGCG,0.0734
12,TCATATAGGTCAATGCTAGGTGAAAGTCCGATCT,4.7
13,GCTAGCTGGCCATTTGGGTCACTCAATGACGGGC,-1
14,TCATATAGGTAAACGTGAAAGTCGAACGATATGA,3.42
15,CAAACTAGGTCAAAGGTCTAAGTCGAGCCAACCA,9.99
16,GCTTACGGGTCATAGGTTATAGCATGAATAGAAT,6.8
17,CAAACTAGGTCACGAAAGGTCAAAGACGAATGAC,8.01
18,CGTCCCAGGTCAATGCTAGGTCAGTGAAAGCATT,0.367
19,TCTCGGAGGACACGAACGGTCAGAGCTCGACATC,1.74
20,CCGACTGGGGCATAATGTTACCATAAGCCAGCCC,-0.289

# System: PPARg:RXRa 90nM:30nM, anti-RXR (NR concentration 90 nM, RXRa partner concentration 30 nM)
# Assay: as above
# Summary of the method: as §1
row,Sequence,PBM binding z-score
1,TCGAGTAGGTTAGGGGCATGCAGAATGGCGTCGA,1.27
2,TCATATAGGTGAAGGTGAAAGTCGAACGATATGA,4.96
3,GCGACCGGGGCAAAGCAGGTTACCATAAGGTTGG,-0.143
4,CAGACTGGGGCAAGGTTACCATAACGCACAGCCA,3.63
5,CCTAGTTGGTCTAGGTCACACACGCTATAGGTAC,0.958
6,ATATGTAGGTTATCGGGTCATTCCGTTTGCGCAT,5.6
7,CCTAACAGGCCAATCTGGGTCACTCAAGGCTTGA,1.57
8,CCTAGCAGGCCAGGGTCACTCGAGCATTTCGCTT,0.652
9,CAAACTAGGTCGCGAAAGGTCAAAGTCGAATGAC,6.34
10,ACTAGTTGGTCAGCCGAGGTCACACACAATTCGG,2.06
11,TCTTGTAGATCAATAGAGATTAAGAAAGTGCGCT,2.08
12,ACTAGTTGGTCAGCTGAGGTCAGACACAATTCGG,0.908
13,AGAACGAGGGCACGCTGAGTTGATAGAAGAGTAG,1.11
14,ACTCGGAGGCCAAAGGTCAGAGCTACGCCAGTGA,8.9
15,TATACAGCGTCAAAGGCCAGAGTACGAATGTCGA,1.13
16,AGAACGAGGGCACGCTTAGTTGATAGCAGAGTAG,1.5
17,GCTTACGGGTCAAAGCTTATAGCATGAATAGAAT,4.08
18,TGTCAAAGTTCAAAGGTAACATAAGTATCCACAC,7.34
19,AGTCAAAGTTCATCTAGGTACCGTAAGATATGCT,5.38
20,CCTAGTTGGTCAAGGTCACACAAGCTATAGGTAC,2.63

row,Sequence,PBM binding z-score
1,ATATGTAGGTTATCGGGACATTCAGTTTGCGCAT,3.45
2,CCTCACGGGTCAAGGTTATAGCACGGGTGGTACG,2.35
3,TCATATTGGTAAACAGGTGAAAGTCCGTAAGTTA,3.3
4,CTCGAAAGGTCGGTCGAGGTGAGTATACGGATAA,0.892
5,CGTCCAAGGTCATAGGAGGTCAGTTAAGACAGAT,4.5
6,GATACAGGGTCAGCTAGAGGCCAGAGTTTGGAAA,2.22
7,GCTAGTTGGTCAGTAAAAGGTCACACATCGGTCG,3.74
8,TCATATAGGTAAAAGGTGGAAGTCGGTGTGGTAA,7.79
9,GCAGACAGGTGAAACGCAGGAAACTCAGGGTGGC,-0.582
10,CCTGCTAGATCAATGGTCAGCTAAAGCAGCTCGC,-0.292
11,GTACCAGGGTGAATAGGTCGTTGATGAGTAGGCG,0.776
12,TCATATAGGTCAATGCTAGGTGAAAGTCCGATCT,5.89
13,GCTAGCTGGCCATTTGGGTCACTCAATGACGGGC,-0.612
14,TCATATAGGTAAACGTGAAAGTCGAACGATATGA,2.86
15,CAAACTAGGTCAAAGGTCTAAGTCGAGCCAACCA,11.8
16,GCTTACGGGTCATAGGTTATAGCATGAATAGAAT,8.53
17,CAAACTAGGTCACGAAAGGTCAAAGACGAATGAC,8.93
18,CGTCCCAGGTCAATGCTAGGTCAGTGAAAGCATT,1.97
19,TCTCGGAGGACACGAACGGTCAGAGCTCGACATC,0.89
20,CCGACTGGGGCATAATGTTACCATAAGCCAGCCC,0.632
